Laboratory results from PubChem BioAssay.
For some assays here: Potency and affinity values are given separately. Activity calls are given as the source filed them. Unless noted, how the calls were made is not given here.

What was measured:
[1] = antimalarial activity against Dd2 strain (AID 2302;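 active means growth inhibition above 50% at the single 2 µM test dose, taken to imply half-maximal potency below 2 µM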;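 further: 0% = DMSO untreated growth and 100% = chloroquine plus artemisinin killed control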); settings: P. falciparum Dd2 in RBCs, LDH growth readout, 72 h; at 2 µM; hits give high values
[2] = human hepatoma cell viability loss – ATP luminescence, cytotoxicity control for P. falciparum antimalarial project, primary screen (AID 2303;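 active means inhibition above 50%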;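 further: 0% = DMSO wells and 100% = digitonin-killed cells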); settings: HepG2 viability, 24-48 h, at 10 µM, hits give high values
[3] = target: L-lactate dehydrogenase (Plasmodium falciparum (isolate CDC / Honduras)) (UniProt Q27743); test: PfLDH activity inhibition – cell lysate, 3D7 strain, counter-screen for P. falciparum growth inhibition project (AID 2304);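 further: 0% = vehicle and 100% = reference inhibitor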; settings: P. falciparum 3D7 crude extract, LDH APAD/NBT absorbance; at 2 µM; hits give high values
[4] = inhibition of 3D7 malaria parasite growth – strain 3D7 (AID 2306);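 further: 0% = DMSO wells and 100% = chloroquine plus artemisinin control wells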; settings: P. falciparum 3D7 erythrocytic growth, LDH absorbance, 72 h; at 2 µM; hits give high values
[5] = target: Calcium-dependent protein kinase 1 (Plasmodium falciparum (isolate 3D7)) (UniProt P62344); test: PfCDPK1 kinase inhibitors, biochemical, TCAMS library (AID 1159585; cut-off not given, nearly all actives have IC50 up to about 0.98 µM;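 further: inhibitors leave more ATP so luminescence rises with inhibition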); settings: recombinant PfCDPK1, Kinase-Glo ATP depletion luminescence
[6] = target: Plasmodium falciparum protein kinase 6 (PK6, PF3D7_1337100) (UniProt Q8IDW1); test: PfPK6 kinase inhibitors, biochemical, TCAMS library (AID 1159586); settings: recombinant PfPK6, Kinase-Glo ATP depletion luminescence
[7] = target: Protein kinase 7 (PK7), Plasmodium falciparum 3D7 (PF3D7_0213400) (UniProt Q7YTF7); test: inhibition of Plasmodium PK7 catalytic activity – biochemical, TCAMS antimalarial set, Kinase-Glo luminescence (AID 1159587); settings: recombinant PfPK7, Kinase-Glo ATP depletion luminescence
[8] = target: Calcium-dependent protein kinase 4 (Plasmodium falciparum (isolate 3D7)) (UniProt Q8IBS5); test: PfCDPK4 kinase inhibitors, biochemical, TCAMS library (AID 1159588; cut-off not given, nearly all actives have IC50 up to about 0.91 µM); settings: recombinant PfCDPK4, Kinase-Glo ATP depletion luminescence
Chain of Calcium-dependent protein kinase 4 (Plasmodium falciparum (isolate 3D7)) (Q8IBS5 whole entry, looked up): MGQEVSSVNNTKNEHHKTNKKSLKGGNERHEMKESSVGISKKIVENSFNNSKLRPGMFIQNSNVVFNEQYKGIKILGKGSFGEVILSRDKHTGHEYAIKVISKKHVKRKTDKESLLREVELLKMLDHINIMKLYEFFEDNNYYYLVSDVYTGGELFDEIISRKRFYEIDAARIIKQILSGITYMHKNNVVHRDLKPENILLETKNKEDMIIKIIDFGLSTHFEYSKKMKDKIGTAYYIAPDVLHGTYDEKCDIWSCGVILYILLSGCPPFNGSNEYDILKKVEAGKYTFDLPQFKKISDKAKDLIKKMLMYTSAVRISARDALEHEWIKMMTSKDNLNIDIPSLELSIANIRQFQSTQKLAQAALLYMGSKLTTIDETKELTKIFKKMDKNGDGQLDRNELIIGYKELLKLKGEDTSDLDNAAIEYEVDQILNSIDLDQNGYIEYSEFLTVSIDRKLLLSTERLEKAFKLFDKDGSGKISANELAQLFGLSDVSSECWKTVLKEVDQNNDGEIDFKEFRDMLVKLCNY

Chain of Plasmodium falciparum protein kinase 6 (PK6, PF3D7_1337100) (Q8IDW1 1-305): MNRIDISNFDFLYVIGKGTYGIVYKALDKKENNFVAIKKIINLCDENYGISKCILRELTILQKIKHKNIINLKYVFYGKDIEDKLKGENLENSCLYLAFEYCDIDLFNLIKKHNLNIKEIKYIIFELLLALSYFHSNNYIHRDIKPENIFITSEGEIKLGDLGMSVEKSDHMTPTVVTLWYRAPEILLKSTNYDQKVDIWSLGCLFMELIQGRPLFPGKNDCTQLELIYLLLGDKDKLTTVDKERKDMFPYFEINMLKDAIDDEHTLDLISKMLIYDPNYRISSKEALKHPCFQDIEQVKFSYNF
Chain of Protein kinase 7 (PK7), Plasmodium falciparum 3D7 (PF3D7_0213400) (Q7YTF7 1-343): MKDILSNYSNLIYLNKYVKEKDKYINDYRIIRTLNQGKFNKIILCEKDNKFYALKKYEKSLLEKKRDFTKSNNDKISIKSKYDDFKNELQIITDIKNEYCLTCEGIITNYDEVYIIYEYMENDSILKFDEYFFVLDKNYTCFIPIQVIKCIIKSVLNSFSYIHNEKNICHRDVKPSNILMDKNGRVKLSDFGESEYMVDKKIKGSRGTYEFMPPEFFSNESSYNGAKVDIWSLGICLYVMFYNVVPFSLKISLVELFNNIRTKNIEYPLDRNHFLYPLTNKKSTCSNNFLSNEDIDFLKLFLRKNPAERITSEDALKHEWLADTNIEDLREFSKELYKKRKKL
Chain of Calcium-dependent protein kinase 1 (Plasmodium falciparum (isolate 3D7)) (P62344 whole entry, looked up): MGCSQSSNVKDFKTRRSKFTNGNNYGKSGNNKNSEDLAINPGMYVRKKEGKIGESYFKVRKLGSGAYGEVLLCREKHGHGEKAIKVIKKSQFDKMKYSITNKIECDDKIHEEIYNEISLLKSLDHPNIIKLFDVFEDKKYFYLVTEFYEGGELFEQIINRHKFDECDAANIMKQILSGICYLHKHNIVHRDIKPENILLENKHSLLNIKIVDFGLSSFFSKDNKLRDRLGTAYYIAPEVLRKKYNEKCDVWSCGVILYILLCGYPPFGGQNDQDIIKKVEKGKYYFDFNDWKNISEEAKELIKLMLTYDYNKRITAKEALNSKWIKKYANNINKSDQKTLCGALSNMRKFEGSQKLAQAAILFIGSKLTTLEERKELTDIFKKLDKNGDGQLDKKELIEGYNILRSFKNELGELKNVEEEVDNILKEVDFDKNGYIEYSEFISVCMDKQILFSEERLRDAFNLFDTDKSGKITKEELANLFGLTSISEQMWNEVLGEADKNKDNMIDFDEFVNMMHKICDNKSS
Chain of L-lactate dehydrogenase (Plasmodium falciparum (isolate CDC / Honduras)) (Q27743 whole entry, looked up): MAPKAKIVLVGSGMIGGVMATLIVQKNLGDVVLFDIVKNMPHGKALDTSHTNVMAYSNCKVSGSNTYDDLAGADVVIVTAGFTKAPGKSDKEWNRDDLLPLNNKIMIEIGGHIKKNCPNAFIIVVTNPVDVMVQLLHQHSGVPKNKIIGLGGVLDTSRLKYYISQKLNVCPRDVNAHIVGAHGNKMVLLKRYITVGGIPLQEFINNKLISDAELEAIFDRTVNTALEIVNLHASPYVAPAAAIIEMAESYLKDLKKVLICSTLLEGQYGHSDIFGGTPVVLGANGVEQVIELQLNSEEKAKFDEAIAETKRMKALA

CN(C(=O)C(C)(C)Oc1ccc(Cl)cc1)C1CCN(CCCCCNC(=O)/C=C/c2ccc(Cl)c(Cl)c2)CC1
inactive: growth inhibition [1] 26% | inhibition [3] 0% | outcome [5] | outcome [6] | outcome [7] | outcome [8]
active: inhibition [2] 86% | growth inhibition [4] 96%

N#Cc1ccc(N[C@@H](CC2CCCCC2)C(=O)NCc2cc(Cl)cc(Cl)c2)c2ccccc12
active: growth inhibition [1] 88% | growth inhibition [4] 94%
inactive: inhibition [2] 34% | inhibition [3] 0% | outcome [5] | outcome [6] | outcome [7] | outcome [8]

CC1(C)N=C(N)N=C(N)N1c1ccc(Oc2ccccc2)cc1
inactive: growth inhibition [1] 3% | inhibition [2] 13% | inhibition [3] -6% | outcome [5] | outcome [6] | outcome [7] | outcome [8]
active: growth inhibition [4] 98%

Cc1noc(C)c1-c1cccc(CNCc2ccc(-c3ccc(-c4nc5ccccc5[nH]4)s3)cc2)c1
active: growth inhibition [1] 79% | growth inhibition [4] 103%
inactive: inhibition [2] 41% | inhibition [3] -6% | outcome [5] | outcome [6] | outcome [7] | outcome [8]

c1ccc(CNc2nc(NCCc3cnc[nH]3)nc(N3CCCC4CCCCC43)n2)cc1 (stereo not given)
inactive: inhibition [2] -6% | inhibition [3] -3% | outcome [5] | outcome [6] | outcome [7] | outcome [8]
active: growth inhibition [1] 100% | growth inhibition [4] 98%

O=C(/C=C/c1ccc(Cl)c(Cl)c1)NCCCCCN1CCCN(C(=O)Nc2cc(F)cc(F)c2)CC1
inactive: growth inhibition [1] 1% | inhibition [2] 4% | inhibition [3] 0% | outcome [5] | outcome [6] | outcome [7] | outcome [8]
active: growth inhibition [4] 94%

CC(C)CCNc1nc(NCc2ccccc2)c2cc(O)ccc2n1
inactive: inhibition [2] 25% | inhibition [3] 3% | outcome [5] | outcome [6] | outcome [7] | outcome [8]
active: growth inhibition [1] 92% | growth inhibition [4] 103%

COc1ccc(CC2(c3ccc(F)cc3)N=C(N)N(CCCc3ccccc3)C2=O)cc1 (stereo not given)
inactive: inhibition [2] 38% | inhibition [3] 0% | outcome [5] | outcome [6] | outcome [7] | outcome [8]
active: growth inhibition [1] 97% | growth inhibition [4] 99%

Cc1cnc(NCC2CCCCC2)nc1NCC(=O)Nc1ccccc1
inactive: inhibition [2] 21% | inhibition [3] 0% | outcome [5] | outcome [6] | outcome [7] | outcome [8]
active: growth inhibition [1] 51% | growth inhibition [4] 90%

Clc1ccccc1C=NNc1ccnc2ccccc12
inactive: inhibition [2] 25% | inhibition [3] -3% | outcome [5] | outcome [6] | outcome [7] | outcome [8]
active: growth inhibition [1] 50% | growth inhibition [4] 100%

Cc1ccc(Nc2nc(C)cc(NCc3ccc(-n4ccnc4)cc3)n2)cc1
active: growth inhibition [1] 100% | growth inhibition [4] 101%
inactive: inhibition [2] 33% | inhibition [3] 1% | outcome [5] | outcome [6] | outcome [7] | outcome [8]

CCc1cn(C)c2c(N3CCCC3=O)cc(C(=O)N[C@@H](Cc3ccccc3)[C@H](O)CNC(C)(C)c3cccc(OC)c3)cc12
active: growth inhibition [1] 99% | growth inhibition [4] 95%
inactive: inhibition [2] 9% | inhibition [3] -1% | outcome [5] | outcome [6] | outcome [7] | outcome [8]

NC(=O)c1ccccc1Nc1nc(Nc2ccc(N3CCOCC3)cc2)ncc1[N+](=O)[O-]
inactive: inhibition [3] 1% | outcome [5] | outcome [6] | outcome [7] | outcome [8]
active: growth inhibition [1] 96% | inhibition [2] 53% | growth inhibition [4] 98%

O=C(C1CCN(C(c2ccccc2)c2ccc(Cl)c(Cl)c2)CC1)N1CC=CC1 (stereo not given)
active: growth inhibition [1] 84% | growth inhibition [4] 89%
inactive: inhibition [2] 1% | inhibition [3] 7% | outcome [5] | outcome [6] | outcome [7] | outcome [8]

O=C(Nc1cccc(Cl)c1)c1cnc(N2CCN(c3ccncc3)CC2)c(Cl)c1
inactive: inhibition [3] 4% | outcome [5] | outcome [6] | outcome [7] | outcome [8]
active: growth inhibition [1] 97% | inhibition [2] 54% | growth inhibition [4] 101%

CCCC(C)NC[C@@H](O)[C@H](Cc1ccccc1)NC(=O)c1cc(NCC)cc(N2CCCCS2(=O)=O)c1 (stereo not given in full)
inactive: inhibition [2] -4% | inhibition [3] -2% | outcome [5] | outcome [6] | outcome [7] | outcome [8]
active: growth inhibition [1] 98% | growth inhibition [4] 101%

O=C(Cc1cc(F)cc(F)c1)NC1CCN(c2ccnc3cc(Cl)ccc23)C1 (stereo not given)
active: growth inhibition [1] 101% | growth inhibition [4] 82%
inactive: inhibition [2] 13% | inhibition [3] 0% | outcome [5] | outcome [6] | outcome [7] | outcome [8]

CCNC(=O)c1ccc2c(c1)c(C)c(C)n2Cc1ccc(F)cc1
inactive: inhibition [2] 25% | inhibition [3] -1% | outcome [5] | outcome [6] | outcome [7] | outcome [8]
active: growth inhibition [1] 91% | growth inhibition [4] 93%

O=C(/C=C/c1ccc(C(F)(F)F)cc1)NCCCCCN1CCCN(C(=O)Nc2cccc(Cl)c2)CC1
inactive: growth inhibition [1] 3% | inhibition [2] 16% | inhibition [3] 3% | outcome [5] | outcome [6] | outcome [7] | outcome [8]
active: growth inhibition [4] 92%

O=[N+]([O-])c1cccc(-n2nc(NCc3ccc(Cl)cc3)nc2-c2ccc(F)c(C(F)(F)F)c2)c1
inactive: inhibition [2] 6% | inhibition [3] -3% | outcome [5] | outcome [6] | outcome [7] | outcome [8]
active: growth inhibition [1] 93% | growth inhibition [4] 98%

Cc1sc(C)c(CNCCCNc2cc(=O)c3ccccc3[nH]2)c1Br
active: growth inhibition [4] 93%
inactive: growth inhibition [1] 15% | inhibition [2] -4% | inhibition [3] -2% | outcome [5] | outcome [6] | outcome [7] | outcome [8]

Cc1cc(OCCCN2CCN(CCN3CCOCC3)CC2)ccc1NC(=O)COc1ccc(Cl)cc1C(=O)c1cc(Cl)cc(C#N)c1
active: growth inhibition [1] 78% | growth inhibition [4] 99%
inactive: inhibition [2] 30% | inhibition [3] -3% | outcome [5] | outcome [6] | outcome [7] | outcome [8]

CCCC(=O)Nc1ccc(OCCCCN(CC(C)(C)C)c2ccc(C#N)c(C(F)(F)F)c2)cc1
inactive: inhibition [2] 9% | inhibition [3] -1% | outcome [5] | outcome [6] | outcome [7] | outcome [8]
active: growth inhibition [1] 69% | growth inhibition [4] 83%

O=c1cc(NCCCNCc2[nH]c3cc(Cl)ccc3c2Cl)[nH]c2ccccc12
active: growth inhibition [4] 91%
inactive: growth inhibition [1] 1% | inhibition [2] 5% | inhibition [3] -2% | outcome [5] | outcome [6] | outcome [7] | outcome [8]

COc1cccc([C@@H](CC(=O)Nc2cc(C(F)(F)F)ccc2OC)Nc2ccc(C#N)c3ccccc23)c1
inactive: inhibition [2] 19% | inhibition [3] -3% | outcome [5] | outcome [6] | outcome [7] | outcome [8]
active: growth inhibition [1] 53% | growth inhibition [4] 96%

CN1CCC[C@H]1COc1ccc(CN2CC[C@H](NC(=O)c3ccc(Cl)c(Cl)c3)C2)cc1Br
inactive: growth inhibition [1] 20% | inhibition [3] -1% | outcome [5] | outcome [6] | outcome [7] | outcome [8]
active: inhibition [2] 81% | growth inhibition [4] 101%

CC(CNc1ccnc(Nc2ccc3[nH]c(=O)[nH]c3c2)n1)c1ccccc1 (stereo not given)
active: inhibition [2] 50% | growth inhibition [4] 99%
inactive: growth inhibition [1] 2% | inhibition [3] 6% | outcome [5] | outcome [6] | outcome [7] | outcome [8]

Cc1ccc(-c2cc(C(=O)Nc3ccc(S(=O)(=O)N4CCOCC4)cc3)[nH]n2)c(O)c1C
active: growth inhibition [4] 91%
inactive: growth inhibition [1] 45% | inhibition [2] 18% | inhibition [3] -5% | outcome [5] | outcome [6] | outcome [7] | outcome [8]

COc1cccc(C(=O)NC(C=Cc2ccccc2)c2cc(Cl)c3cccnc3c2O)c1 (stereo not given)
inactive: inhibition [2] 27% | inhibition [3] -1% | outcome [5] | outcome [6] | outcome [7] | outcome [8]
active: growth inhibition [1] 58% | growth inhibition [4] 95%

COc1cc2nc(N3CCC(CCCC4CCNCC4)CC3)nc(NCc3ccccn3)c2cc1OC
active: growth inhibition [4] 101%
inactive: growth inhibition [1] 6% | inhibition [2] 2% | inhibition [3] 3% | outcome [5] | outcome [6] | outcome [7] | outcome [8]

O=C(NCCCCN1CCC(c2ccc3c(c2O)CCCC3)CC1)c1ccc(NC(=O)c2ccc(Cl)cc2)cc1
inactive: inhibition [3] -2% | outcome [5] | outcome [6] | outcome [7] | outcome [8]
active: growth inhibition [1] 100% | inhibition [2] 99% | growth inhibition [4] 100%

CC(C(=O)N1CCCC1)N1CCN(C(c2ccccc2)c2ccccc2)CC1 (stereo not given)
active: growth inhibition [1] 56% | growth inhibition [4] 82%
inactive: inhibition [2] -2% | inhibition [3] 3% | outcome [5] | outcome [6] | outcome [7] | outcome [8]

O=C(c1cccc(COc2ccc3c(c2)CCN(C2CCCC2)CC3)c1)N1CCN(c2ccncc2)CC1
active: growth inhibition [4] 100%
inactive: growth inhibition [1] 35% | inhibition [2] 49% | inhibition [3] -8% | outcome [5] | outcome [6] | outcome [7] | outcome [8]

COc1ccccc1-c1csc(C(=O)NCC2CCN(Cc3ccc(C(C)(C)C)cc3)C2)c1 (stereo not given)
active: growth inhibition [4] 93%
inactive: growth inhibition [1] 11% | inhibition [2] 29% | inhibition [3] 0% | outcome [5] | outcome [6] | outcome [7] | outcome [8]

COc1ccc(-c2cc(C(F)(F)F)n3ncc(C(=O)Nc4cc(C)ccc4O)c3n2)cc1OC
inactive: inhibition [2] 2% | inhibition [3] 0% | outcome [5] | outcome [6] | outcome [7] | outcome [8]
active: growth inhibition [1] 100% | growth inhibition [4] 100%

CC(Oc1ccc(Cl)cc1)C(=O)N(C)C1CCN(CCCCCNC(=O)/C=C/c2ccc(Cl)c(Cl)c2)CC1 (stereo not given)
inactive: growth inhibition [1] 10% | inhibition [3] -2% | outcome [5] | outcome [6] | outcome [7] | outcome [8]
active: inhibition [2] 61% | growth inhibition [4] 85%

COC(=O)CNC(c1ccccc1)c1cc(Br)ccc1NC(=O)c1ccccc1Br (stereo not given)
inactive: inhibition [2] 10% | inhibition [3] -1% | outcome [5] | outcome [6] | outcome [7] | outcome [8]
active: growth inhibition [1] 77% | growth inhibition [4] 99%

CC(C)Cn1c(N)cc(=O)n(C)c1=O
inactive: growth inhibition [1] 0% | inhibition [2] 3% | inhibition [3] 3% | outcome [5] | outcome [6] | outcome [7] | outcome [8]
active: growth inhibition [4] 100%

CC1CCC(C[C@@H](C(=O)N[C@H](C(=O)Nc2nccs2)[C@@H](C)O)[C@H](CCC(F)(F)F)N(O)C=O)CC1 (stereo not given in full)
inactive: inhibition [2] -8% | inhibition [3] 3% | outcome [5] | outcome [6] | outcome [7] | outcome [8]
active: growth inhibition [1] 94% | growth inhibition [4] 95%

Cc1cc(NC2CCCC2)nc(Nc2ccccc2F)n1
active: growth inhibition [1] 53% | growth inhibition [4] 97%
inactive: inhibition [2] 24% | inhibition [3] -2% | outcome [5] | outcome [6] | outcome [7] | outcome [8]
